Screens (PubChem)
PLC-gamma1 inh: blocks human PLC-gamma1 enzyme activity | 0.84% of 370,000 active | inhibition, % at 12.2 µM | purified PLC-gamma1, fluorogenic substrate, fluorescence; in the data active = inhibition above about 9.5%
PLCb3 inh: blocks human PLC-beta3 enzyme activity | Q01970 | Purified PLC-beta3, fluorogenic substrate, fluorescence | inhibition, % at 12.2 µM | 0.18% of 370,000 active | AID 720704; in the data active = inhibition above about 11%;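 also: 0% = median of compound wells on plate and 100% = full blocker control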
proKLK7 act: activators of human kallikrein-7 zymogen. P49862. 0.9% of 370,000 active. purified proKLK7, EDANS-DABCYL substrate fluorescence; 100% is mature enzyme control, 0% vehicle. activation, % at 7 µM;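 active = activation above the mean of all tested compounds plus 3 SD, computed per campaign excluding outliers beyond control limits, cut at about 13% in these data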
ADAM10 inh: inhibitors of human ADAM10; recombinant ADAM10, EDANS/DABCYL FRET peptide cleavage, 3 h; inhibition, % at 7 µM; 0.62% of 370,000 active; AID 720582;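 active = inhibition above a per-campaign cutoff equal to the mean of compounds falling between control-based bounds plus 3 SD, cut at about 20% in these data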;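 also: 0% = DMSO wells while the 100% control is not disclosed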
Target sequence (O14672 214-748 limits assumed): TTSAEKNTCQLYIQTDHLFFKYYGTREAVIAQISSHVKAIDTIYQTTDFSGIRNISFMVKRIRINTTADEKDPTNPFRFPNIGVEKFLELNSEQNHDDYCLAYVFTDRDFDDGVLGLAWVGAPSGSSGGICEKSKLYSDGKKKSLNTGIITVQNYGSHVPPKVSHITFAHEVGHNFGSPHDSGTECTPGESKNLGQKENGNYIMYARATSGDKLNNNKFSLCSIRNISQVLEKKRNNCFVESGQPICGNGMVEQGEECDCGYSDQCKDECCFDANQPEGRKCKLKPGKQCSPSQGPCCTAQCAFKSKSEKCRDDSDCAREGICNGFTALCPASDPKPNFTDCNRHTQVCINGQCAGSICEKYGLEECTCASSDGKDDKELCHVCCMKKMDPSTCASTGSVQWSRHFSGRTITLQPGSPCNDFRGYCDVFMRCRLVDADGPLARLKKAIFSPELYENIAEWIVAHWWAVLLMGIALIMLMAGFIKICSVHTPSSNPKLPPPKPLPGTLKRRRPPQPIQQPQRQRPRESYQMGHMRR
ADAM17 inh: ADAM17 inhibition, QFRET primary screen | 0.83% of 370,000 active | P78536 | inhibition, % at 6.95 µM | AID 720648 | recombinant ADAM17, EDANS/DABCYL FRET peptide cleavage;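 active = inhibition above the mean of compounds lying between control limits plus 3 SD, set per campaign, cut at about 8.5% in these data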;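 also: 0% = DMSO-only wells as the low control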
ADAM10 confirm: human ADAM10 inhibition, confirmation; shares compounds with ADAM10 inh; ADAM10 QFRET peptide cleavage, EDANS fluorescence; inhibition, % at 6.95 µM; 1% of 2,100 active; AID 743208;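 active = inhibition above about 20% chosen separately for each screening run, limit read from the data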;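 also: 0% = DMSO wells and 100% = marimastat wells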
ADAM17 counter: counter-screen for ADAM10 exosite inhibitors: inhibitors of human ADAM17. shares compounds with ADAM10 inh. ADAM17 QFRET peptide cleavage, EDANS fluorescence. inhibition, % at 6.95 µM. 0.5% of 2,100 active. AID 743214;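 active = mean triplicate inhibition above the solvent-only control wells' mean plus 3 SD, cut at about 12% in these data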;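 also: 0% = DMSO wells and 100% = marimastat wells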
Numbers without * were called inactive; x = not tested or not shown. Rows were chosen to be rich in hits. Some 2.9% of all compounds tested hit in one or more screens of this group.

SMILES	PLC-gamma1 inh	PLCb3 inh	proKLK7 act	ADAM10 inh	ADAM17 inh	ADAM10 confirm	ADAM17 counter
O=C(CSCc1ccccc1Cl)NN=C1CCCCCC1	4.9	-0.8	-0.2	20.1*	2.9	0.9	1.4
COc1ccc(C(Nc2cc(C)ccn2)c2ccc3ccc(C)nc3c2O)cc1 (stereo not drawn)	-0.1	0.3	0.4	22.6*	1.3	20.0*	5.3
Cc1ccc(S(=O)(=O)Nc2ccc(Cl)cc2)cc1NC(=O)c1cc2c(s1)CCCC2	2.9	2.3	-0.9	23.6*	10.0*	17.1	4.5
Cc1onc(-c2ccccc2)c1C(=O)N1CCN(C(=O)C(=O)c2cccc(C(F)(F)F)c2)CC1	-4.7	0.5	0.4	-3.5	-2.8	x	x
O=C(COC(=O)Cc1c(Cl)cccc1Cl)Nc1ccccc1-c1ccccc1	2.9	9.5	0.7	23.1*	8.4	3.2	1.5
O=C(NNc1ccccc1)C(=O)NNS(=O)(=O)c1ccc(CCCl)cc1	2.3	-41.1	-0.4	35.0*	10.6*	13.3	0.9
COc1ccc(NC(=O)c2sc3nc(C)cc(C)c3c2N)c(OC)c1	-9.8	-16.6	0.1	-8.2	-3.5	x	x
OC(CN1CCN(c2ccccn2)CC1)Cn1c2ccc(Cl)cc2c2cc(Cl)ccc21 (stereo not drawn)	2.5	-0.3	-0.3	21.7*	7.8	10.4	4.0
Cc1cc(NC(=O)CCc2c[nH]c3ccccc23)ccc1Nc1cccnc1	1.4	-1.2	-0.6	7.0	8.0	x	x
O=C(CC1SC(=Nc2cccc3ccccc23)N(Cc2ccccn2)C1=O)Nc1ccccc1Br (stereo not drawn)	1.0	2.5	0.5	-4.1	-2.3	x	x
COc1ccc(S(=O)(=O)N(CC(=O)Nc2ccc(S(=O)(=O)N3CCOCC3)cc2)c2ccccc2)cc1	6.5	2.4	-0.1	23.6*	7.6	2.4	1.0
Cc1ccc(NS(=O)(=O)c2ccc(OCC(=O)Nc3cccc([N+](=O)[O-])c3)c(C)c2)cc1	1.2	0.2	-0.1	22.7*	3.3	7.4	2.8
COc1ccc(-c2[nH]c(-c3ccc(C)cc3)nc2SCC(=O)Nc2nccs2)cc1	1.3	4.7	-0.6	20.0*	0.5	6.0	2.9
Cc1ccc(CN2CCCCC(NC(=O)c3ccc(C)cc3)C2=O)cc1 (stereo not drawn)	1.2	0.2	0.5	-7.3	-6.4	x	x
CC(C)C[C@H](NC(=O)c1nc[nH]c1C(=O)N[C@@H](CCCCNC(=O)OC(C)(C)C)C(=O)OC(C)(C)C)C(=O)OCc1ccccc1	-0.5	3.5	0.6	11.0	2.8	x	x
O=C(N/N=C/c1ccc([N+](=O)[O-])cc1)c1cccnc1	-1.0	2.0	0.3	-0.5	1.3	x	x
C=CCN1CCc2cc(O)c(O)cc2C(c2ccccc2)C1 (stereo not drawn)	-0.2	3.7	0.4	20.9*	-1.8	-2.3	0.2
Cc1ccc(S(=O)(=O)N2CCCCC2)cc1NC(=O)COC(=O)Cc1cccc2ccccc12	-0.5	0.6	-0.3	20.4*	7.3	6.6	2.0
O=C(N[C@H](c1cccc(Br)c1)[C@@H]1CCCC=C1c1ccccc1)C(F)(F)F	3.4	0.2	0.9	-10.3	-3.4	x	x
O=C(Nc1ccn(Cc2ccccc2F)n1)c1ccc(COc2ccc(Br)cc2)cc1	-1.6	-6.0	-0.4	19.9*	3.3	4.9	0.6
O=C(CC1SC(=Nc2ccccc2)N(Cc2ccccn2)C1=O)Nc1ccc(Br)cc1 (stereo not drawn)	-3.1	-8.2	0.8	22.3*	7.2	11.2	4.1
CC(C)(C)c1cc(CP(=O)(c2ccccc2)c2ccccc2)cc(C(C)(C)C)c1O	2.0	-9.6	-0.7	24.5*	5.2	2.1	1.1
CSc1ccc(Cn2c(C)c(C(=O)NCc3ccc(Cl)c(Cl)c3)sc2=O)cc1	3.1	3.1	0.3	21.4*	8.3	9.9	3.7
O=C(NCc1ccc(OC(F)(F)F)cc1)c1cc(-c2ccccc2)nn1CC1CC(c2cccnc2)=NO1 (stereo not drawn)	3.3	5.9	1.0	20.1*	6.1	0.2	1.5
Cc1ccc(NC(=O)CN2CCN(c3nc(-c4ccccc4)cs3)CC2)cc1C	0.0	-3.2	0.7	22.1*	7.3	7.2	2.4
SMILES	PLC-gamma1 inh	PLCb3 inh	proKLK7 act	ADAM10 inh	ADAM17 inh	ADAM10 confirm	ADAM17 counter
O=C(CSc1nnc(-c2ccco2)n1Cc1ccco1)c1ccc([N+](=O)[O-])cc1	1.5	3.0	0.5	9.5	1.8	x	x
COc1cccc(COC(=O)C2CCN(S(=O)(=O)c3ccc(C)cc3C)CC2)c1OC	4.4	-3.8	0.5	23.6*	3.7	3.9	1.7
CCc1ccc(NC(=O)CCNC(=O)Cn2cnc3ccccc3c2=O)cc1	3.1	-4.3	0.0	9.3	1.6	x	x
COc1cccc(CN(C)C(=O)CN2C(=O)NC(c3ccccc3)(c3ccccc3)C2=O)c1OC	0.1	-6.3	0.0	2.4	-0.2	x	x
COc1ccc(NC(=O)CN2C(=O)NC(c3ccccc3)(c3ccccc3)C2=O)cc1	-0.2	0.0	0.9	10.2	4.0	x	x
C=CC[C@@H](CC(=O)N(CCO)Cc1ccccc1)C(=O)N[C@@H](COC(=O)[C@@H](CC=C)Cc1ccc(F)cc1)Cc1c[nH]c2ccccc12	0.7	-0.4	0.4	17.5	8.2	x	x
COC(=O)[C@]12C[C@H](CC(=O)NCC34CC5CC(CC(C5)C3)C4)C(=O)N(Cc3ccc4c(c3)OCO4)C1=C[C@H](C(C)C)O[C@@H]2C1CC1	0.3	2.0	-0.3	8.2	-0.2	x	x
COc1ccc2nc(SCC(=O)NCc3ccc4c(c3)OCO4)[nH]c2c1	-2.0	2.3	0.3	0.8	-0.3	x	x
O=S(=O)(Nc1ccc2c3c(cccc13)CC2)c1ccc(F)cc1	-3.0	-2.7	0.5	9.4	2.3	x	x
Cc1coc2c(C)c3oc(=O)c4c(c3cc12)CCCC4	-26.0	-28.9	-3.6	-32.6	-12.3	x	x
CCOC(=O)/C=C/C(=O)Nc1ccc(Oc2ccccc2)cc1	0.2	-0.4	-0.1	21.4*	1.0	2.3	0.4
CCC(=O)OCC(=O)[C@@]1(OC(=O)CC)[C@@H](C)C[C@H]2[C@@H]3CCC4=CC(=O)C=C[C@]4(C)[C@@]3(Cl)[C@@H](O)C[C@@]21C	3.1	1.5	0.2	21.0*	6.4	1.3	0.3
O=C(NCc1ccco1)C1CC(O)CN1C(=O)Nc1ccccc1 (stereo not drawn)	-0.7	-2.5	0.0	-7.0	-1.4	x	x
COC(=O)[C@]12C[C@H](CC(=O)N3CCN(C(=O)C4CC4)CC3)C(=O)N(Cc3ccc(Cl)cc3Cl)C1=C[C@H](COCc1ccccc1)O[C@@H]2C	0.3	-3.6	0.5	5.9	0.0	x	x
O=C1CCC[C@H]2Cc3nc4ccccc4cc3C[C@]23CCCN13	-2.6	-4.7	x	-0.6	-0.9	x	x
